Consider twelve compounds from PubChem BioAssay (EPA / NIEHS).

Experiment [1] addresses human RAR-related Orphan Receptor gamma (RORg), RORC (gene 6097) (UniProt P51449). Put plainly: ATG_RORg_TRANS: Attagene TRANS-FACTORIAL HepG2 Assay for human RAR-related Orphan Receptor gamma (RORg) (AID 2283011; active = hit-call score of the fitted dose curve at least 0.9, where 1 is the maximum). The gist of the method: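 First, HepG2 liver cells were transfected with GAL4-UAS-driven reporter constructs and the RORg-Gal4 fusion. Next, they were treated with chemical for 24 h. Finally, reporter mRNA was quantified by RT-PCR and capillary electrophoresis, with upward activity fitted against DMSO.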

The target in experiment [2] is Retinoic acid receptor RXR-alpha (Homo sapiens) (UniProt P19793). Put plainly: ATG_RXRa_TRANS: Attagene TRANS-FACTORIAL HepG2 Assay for human Retinoid X Receptor alpha (RXRa) (AID 2283012; active = hit-call score of the fitted dose curve at least 0.9, where 1 is the maximum). The gist of the method: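 HepG2 cells transiently transfected with multiplexed GAL4-UAS reporter units and chimeric NR-GAL4 fusions, dosed 24 h. Reporter mRNA measured by RT-PCR, FAM labelling, HpaI digestion and capillary electrophoresis; gain-of-signal fitted relative to DMSO baseline.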
Sequence of Retinoic acid receptor RXR-alpha (Homo sapiens) (P19793 whole entry, looked up, the tested form may be a part): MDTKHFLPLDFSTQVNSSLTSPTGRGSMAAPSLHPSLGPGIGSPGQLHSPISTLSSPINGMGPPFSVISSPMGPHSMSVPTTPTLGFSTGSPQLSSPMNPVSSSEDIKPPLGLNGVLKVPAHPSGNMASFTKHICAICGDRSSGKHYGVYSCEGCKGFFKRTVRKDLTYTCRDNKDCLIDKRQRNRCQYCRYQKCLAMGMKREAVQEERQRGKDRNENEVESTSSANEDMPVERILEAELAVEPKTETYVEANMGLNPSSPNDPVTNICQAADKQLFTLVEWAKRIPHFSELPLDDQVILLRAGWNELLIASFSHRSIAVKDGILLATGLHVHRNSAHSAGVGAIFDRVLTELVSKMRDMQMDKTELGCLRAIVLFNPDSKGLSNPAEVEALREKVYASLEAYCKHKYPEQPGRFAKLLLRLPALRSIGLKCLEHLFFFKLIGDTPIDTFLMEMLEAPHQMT

The target in experiment [3] is human Retinoid X Receptor beta (RXRb), RXRB (gene 6257) (UniProt P28702). Put plainly: ATG_RXRb_TRANS: Attagene TRANS-FACTORIAL HepG2 Assay for human Retinoid X Receptor beta (RXRb) (AID 2283013; active = hit-call score of the fitted dose curve at least 0.9, where 1 is the maximum). Summed up:
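HepG2 cells transiently transfected with multiplexed reporter units driven by GAL4-UAS and exogenous chimeric NR-Gal4 proteins; treated 24 h. Reporter mRNA measured by RT-PCR, 6-FAM labelling and capillary electrophoresis; gain-of-signal fitted versus DMSO baseline.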

Experiment [4] addresses human Vitamin D Receptor (VDR), VDR (gene 7421) (UniProt P11473). Put plainly: ATG_VDR_TRANS: Attagene TRANS-FACTORIAL HepG2 Assay for human Vitamin D Receptor (VDR) (AID 2283022; active = hit-call score of the fitted dose curve at least 0.9, where 1 is the maximum). The gist of the method:
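Steps: transfect HepG2 with GAL4-UAS-driven reporter constructs; dose compounds 24 h; isolate RNA, reverse-transcribe, PCR-amplify with 6-FAM-labelled primer extension and HpaI digestion; quantify fragments by capillary electrophoresis relative to DMSO.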

Experiment [5] deals with human Thyroid Receptor alpha (THRa1), THRA (gene 7067) (UniProt P10827). Put plainly: ATG_THRa1_TRANS: Attagene TRANS-FACTORIAL HepG2 Assay for human Thyroid Receptor alpha (THRa1) (AID 2283014; active = hit-call score of the fitted dose curve at least 0.9, where 1 is the maximum). Summed up: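 Reporter transcript induction, read by capillary electrophoresis of 6-FAM-labelled RT-PCR products, reflects activity of a transfected THRa1-Gal4 fusion in HepG2 liver cells. Cells were dosed for 24 h; activity was fitted in the positive direction against DMSO.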
Sequence of human Thyroid Receptor alpha (THRa1), THRA (gene 7067) (P10827 whole entry, looked up, the tested form may be a part): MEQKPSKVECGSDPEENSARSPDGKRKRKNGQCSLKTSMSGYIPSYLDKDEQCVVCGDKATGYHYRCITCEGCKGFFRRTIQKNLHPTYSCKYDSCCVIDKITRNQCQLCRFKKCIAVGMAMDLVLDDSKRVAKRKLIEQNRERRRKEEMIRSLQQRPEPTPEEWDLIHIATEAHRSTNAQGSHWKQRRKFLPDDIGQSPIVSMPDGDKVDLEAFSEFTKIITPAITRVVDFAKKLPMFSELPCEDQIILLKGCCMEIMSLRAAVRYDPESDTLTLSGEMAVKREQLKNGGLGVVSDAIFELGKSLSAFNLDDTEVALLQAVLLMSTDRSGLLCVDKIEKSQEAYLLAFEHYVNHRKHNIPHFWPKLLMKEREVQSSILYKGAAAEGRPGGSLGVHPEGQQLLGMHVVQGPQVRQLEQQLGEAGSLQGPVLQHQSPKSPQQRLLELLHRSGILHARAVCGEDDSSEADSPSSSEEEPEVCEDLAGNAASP

Read-out in experiment [6]: Interleukin-1 alpha (IL1a), IL1A (gene 3552)
Put plainly: BSK_BE3C_IL1a: BioMAP Diversity Plus: BE3C Assay for Interleukin-1 alpha (IL1a) Biomarker Activity (AID 2283016). The settings on record: primary human bronchial epithelial cells; actives raise or lower the signal. Summed up:
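Human primary bronchial epithelial cells (BE3C system) were dosed with compound and IL-1a measured by ELISA 24 h later. Activity was fitted bidirectionally against DMSO baseline; cytotoxicity was tracked in parallel cultures by SRB total-protein staining.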

Read-out in experiment [7]: Monocyte Chemoattractant Protein-1 (MCP1), CCL2 (gene 6347)
Put plainly: BSK_3C_MCP1: BioMAP Diversity Plus: 3C Assay for Monocyte Chemoattractant Protein-1 (MCP1) Biomarker Activity (AID 2283017). To be noted: primary human endothelial cells (HUVEC); actives raise or lower the signal. The gist of the method:
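ELISA read-out of MCP-1 from human umbilical vein endothelial cell cultures harvested 24 h post-dosing. Gain or loss of signal was fitted relative to DMSO.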

Read-out in experiment [8]: Monocyte Chemoattractant Protein-1 (MCP1), CCL2 (gene 6347)
Put plainly: BSK_4H_MCP1: BioMAP Diversity Plus: 4H Assay for Monocyte Chemoattractant Protein-1 (MCP1) Biomarker Activity (AID 2283018). To be noted: primary human endothelial cells (HUVEC); actives raise or lower the signal. The gist of the method:
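Human umbilical vein endothelial cells (4H system) dosed with chemical; MCP-1 measured by ELISA 24 h after dosing. Bidirectional curve fitting against DMSO negative control as baseline; parallel SRB total-protein staining tracks overt cytotoxicity.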

Read-out in experiment [9]: Human Leukocyte Antigen - DR isotype (HLADR), HLA-DRA (gene 3122)
Put plainly: BSK_3C_HLADR: BioMAP Diversity Plus: 3C Assay for Human Leukocyte Antigen - DR isotype (HLADR) Biomarker Activity (AID 2283019).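 For outcome: ELISA of cell-surface HLA-DR on HUVEC 24 h after dosing.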 To be noted: primary human endothelial cells (HUVEC); actives raise or lower the signal. The gist of the method:
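ELISA readout of surface HLA-DR on human umbilical vein endothelium, taken 24 h after chemical treatment. Gain- and loss-of-signal were both fitted relative to DMSO.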

Read-out in experiment [10]: Interleukin-8 (IL8), CXCL8 (gene 3576)
Put plainly: BSK_3C_IL8: BioMAP Diversity Plus: 3C Assay for Interleukin-8 (IL8) Biomarker Activity (AID 2283020). The settings on record: primary human endothelial cells (HUVEC); actives raise or lower the signal. Summed up: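 Primary human umbilical vein endothelial cells (3C system) were exposed to test chemical for 24 h, then IL-8 was quantified by ELISA. Responses were fitted bidirectionally against DMSO vehicle as baseline.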

Read-out in experiment [11]: Monokine induced gamma interferon (MIG), CXCL9 (gene 4283)
Put plainly: BSK_3C_MIG: BioMAP Diversity Plus: 3C Assay for Monokine induced gamma interferon (MIG) Biomarker Activity (AID 2283021).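 For AC50: MIG protein level measured by immunoassay in the treated endothelial cultures.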 To be noted: primary human endothelial cells (HUVEC); actives raise or lower the signal. Summed up:
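Primary human umbilical vein endothelial cells in the 3C system were exposed to chemical for 24 h, after which MIG was quantified by ELISA. Activity was fitted bidirectionally against DMSO as negative control and baseline.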

Experiment [12] is described as follows: BSK_3C_SRB: Viability Assessment in the BioMAP Diversity Plus: 3C Assay (AID 2283023).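 Note: fitted both ways against DMSO so a hit may be signal rise or drop.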 The settings on record: primary human endothelial cells (HUVEC). The gist of the method:
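Absorbance at 560 nm of sulforhodamine B-stained (0.1%) total protein served as a cytotoxicity readout in human umbilical vein endothelial cells, 24 h after chemical treatment. Signal was fitted bidirectionally relative to DMSO.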

Read-out in experiment [13]: Matrix Metallopeptidase 1 (MMP1), MMP1 (gene 4312)
Put plainly: BSK_BE3C_MMP1: BioMAP Diversity Plus: BE3C Assay for Matrix Metallopeptidase 1 (MMP1) Biomarker Activity (AID 2283024). The settings on record: primary human bronchial epithelial cells; actives raise or lower the signal. The gist of the method: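 Primary human bronchial epithelial cells were dosed with test chemicals, and MMP1 levels were measured by ELISA 24 h later. Data were fitted bidirectionally against DMSO as the negative control and activity baseline.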

Read-out in experiment [14]: Pselectin, SELP (gene 6403)
Put plainly: BSK_4H_Pselectin: BioMAP Diversity Plus: 4H Assay for Pselectin Biomarker Activity (AID 2283026). To be noted: primary human endothelial cells (HUVEC); actives raise or lower the signal. Summed up: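 Primary human umbilical vein endothelial cells were exposed to test chemical for 24 h, then cell-surface P-selectin was quantified by ELISA. Activity was fitted bidirectionally against DMSO as negative control and baseline.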

Experiment [15] in a line: BSK_4H_SRB: Viability Assessment in the BioMAP Diversity Plus: 4H Assay (AID 2283027).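 For AC50: curves fitted both ways versus DMSO so AC50 may be loss or gain.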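 Note: cells exposed to compound for 24 h before staining.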 The settings on record: primary human endothelial cells (HUVEC). The gist of the method: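 Human umbilical vein endothelial cells were dosed with chemical and, after 24 h, fixed with 10% TCA, stained with 0.1% sulforhodamine B, and read at 560 nm to give total protein as a cytotoxicity measure. Bidirectional fitting relative to DMSO control.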

The nature of experiment [16]: BSK_BE3C_SRB: Viability Assessment in the BioMAP Diversity Plus: BE3C Assay (AID 2283028).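 For AC50: fitted both ways so AC50 may mark signal gain or loss versus DMSO.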 To be noted: primary human bronchial epithelial cells. The gist of the method: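 Cells (human bronchial epithelial, primary) are treated with chemicals, and after 24 h the parallel cultures are fixed in 10% TCA. These are then stained with 0.1% SRB and read at 560 nm. Gain or loss of signal is fitted relative to DMSO.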

Read-out in experiment [17]: Thrombomodulin, THBD (gene 7056)
Put plainly: BSK_3C_Thrombomodulin: BioMAP Diversity Plus: 3C Assay for Thrombomodulin Biomarker Activity (AID 2283029). The settings on record: primary human endothelial cells (HUVEC); actives raise or lower the signal. Summed up: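 Primary human umbilical vein endothelial cells (3C system) were exposed to chemical for 24 h, then thrombomodulin levels were measured by ELISA. Activity was fitted bidirectionally against the DMSO negative control as baseline.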

Read-out in experiment [18]: E-selectin (Homo sapiens) (UniProt P16581)
Put plainly: BSK_3C_Eselectin: BioMAP Diversity Plus: 3C Assay for Eselectin Biomarker Activity (AID 2283015).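 For outcome: cell surface E-selectin protein quantified by ELISA 24 h after dosing.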 To be noted: primary human endothelial cells (HUVEC); actives raise or lower the signal. The gist of the method: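 ELISA read-out of E-selectin on endothelial monolayers after 24 h chemical treatment. Human umbilical vein primary cells served as the system, with DMSO defining baseline activity for bidirectional fitting.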

A short description of experiment [19]: BSK_3C_Vis: BioMAP Diversity Plus: 3C Assay for Morphology Visualization (AID 2283025).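 Note: fitted both ways so gain or loss versus DMSO counts.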 The settings on record: primary human endothelial cells (HUVEC). Summed up: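 Human umbilical vein endothelial cells in the 3C system were imaged by light microscopy 24 h after chemical dosing to record cell morphology. Activity was fitted bidirectionally against DMSO as negative control and baseline; the endpoint serves as a background control.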

Read-out in experiment [20]: Urokinase-type plasminogen activator receptor (uPAR), PLAUR (gene 5329)
Put plainly: BSK_4H_uPAR: BioMAP Diversity Plus: 4H Assay for Urokinase-type plasminogen activator receptor (uPAR) Biomarker Activity (AID 2283030). The settings on record: primary human endothelial cells (HUVEC); actives raise or lower the signal. The gist of the method: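 Cell-surface uPAR ELISA signal, measured 24 h after dosing human umbilical vein endothelial cells, was analyzed with bidirectional fitting relative to DMSO. Parallel SRB staining of total protein tracked overt cytotoxicity.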

The AC50 is the concentration giving half of the maximal activity seen.

Inconclusive results are not listed. Calls of active or inactive are those of the source. Rule for the calls, unless noted: active = hit-call score of the fitted dose curve at least 0.9, where 1 is the maximum; inactive = score below 0.9.

Sequence of human RAR-related Orphan Receptor gamma (RORg), RORC (gene 6097) (P51449 whole entry, looked up, the tested form may be a part): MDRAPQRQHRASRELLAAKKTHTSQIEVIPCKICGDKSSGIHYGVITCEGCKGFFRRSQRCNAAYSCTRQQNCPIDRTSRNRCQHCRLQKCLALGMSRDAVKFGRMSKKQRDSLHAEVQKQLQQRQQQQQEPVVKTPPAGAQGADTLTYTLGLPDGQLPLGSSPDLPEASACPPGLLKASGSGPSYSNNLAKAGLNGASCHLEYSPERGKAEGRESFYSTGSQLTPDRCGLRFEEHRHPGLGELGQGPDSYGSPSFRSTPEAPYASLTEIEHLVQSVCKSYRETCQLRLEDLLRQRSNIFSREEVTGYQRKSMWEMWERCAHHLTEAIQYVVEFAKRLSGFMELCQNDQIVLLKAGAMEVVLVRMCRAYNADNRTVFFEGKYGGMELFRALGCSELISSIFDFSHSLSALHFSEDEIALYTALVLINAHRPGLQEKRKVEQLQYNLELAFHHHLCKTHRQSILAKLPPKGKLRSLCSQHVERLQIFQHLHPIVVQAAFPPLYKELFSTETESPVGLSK
Sequence of human Vitamin D Receptor (VDR), VDR (gene 7421) (P11473 whole entry, looked up, the tested form may be a part): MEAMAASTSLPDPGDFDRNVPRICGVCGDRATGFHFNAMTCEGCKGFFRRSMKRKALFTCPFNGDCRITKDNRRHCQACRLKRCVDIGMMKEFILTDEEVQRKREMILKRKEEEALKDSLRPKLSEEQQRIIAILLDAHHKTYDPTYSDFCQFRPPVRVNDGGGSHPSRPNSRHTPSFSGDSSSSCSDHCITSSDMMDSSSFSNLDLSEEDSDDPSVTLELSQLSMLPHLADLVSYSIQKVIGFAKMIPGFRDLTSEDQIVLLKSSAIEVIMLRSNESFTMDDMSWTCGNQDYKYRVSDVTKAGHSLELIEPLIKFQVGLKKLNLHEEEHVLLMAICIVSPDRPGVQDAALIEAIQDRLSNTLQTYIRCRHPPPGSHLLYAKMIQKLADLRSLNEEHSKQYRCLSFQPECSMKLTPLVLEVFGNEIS
Sequence of human Retinoid X Receptor beta (RXRb), RXRB (gene 6257) (P28702 whole entry, looked up, the tested form may be a part): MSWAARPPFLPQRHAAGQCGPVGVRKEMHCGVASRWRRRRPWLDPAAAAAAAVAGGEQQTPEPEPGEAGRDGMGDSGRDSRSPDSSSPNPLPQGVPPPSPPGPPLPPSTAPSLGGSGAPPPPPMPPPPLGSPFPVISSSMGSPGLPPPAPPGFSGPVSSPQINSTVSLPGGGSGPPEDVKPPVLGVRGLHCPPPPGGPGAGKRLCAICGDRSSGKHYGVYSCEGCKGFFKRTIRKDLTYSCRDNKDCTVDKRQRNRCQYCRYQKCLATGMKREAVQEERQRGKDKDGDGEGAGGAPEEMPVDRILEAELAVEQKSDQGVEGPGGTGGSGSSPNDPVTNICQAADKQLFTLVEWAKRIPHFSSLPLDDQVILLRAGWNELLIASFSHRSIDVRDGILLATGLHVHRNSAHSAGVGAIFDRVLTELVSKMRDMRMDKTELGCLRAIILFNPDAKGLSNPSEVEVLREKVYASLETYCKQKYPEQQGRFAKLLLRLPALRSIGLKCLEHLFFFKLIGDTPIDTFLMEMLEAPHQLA
Sequence of E-selectin (Homo sapiens) (P16581 whole entry, looked up): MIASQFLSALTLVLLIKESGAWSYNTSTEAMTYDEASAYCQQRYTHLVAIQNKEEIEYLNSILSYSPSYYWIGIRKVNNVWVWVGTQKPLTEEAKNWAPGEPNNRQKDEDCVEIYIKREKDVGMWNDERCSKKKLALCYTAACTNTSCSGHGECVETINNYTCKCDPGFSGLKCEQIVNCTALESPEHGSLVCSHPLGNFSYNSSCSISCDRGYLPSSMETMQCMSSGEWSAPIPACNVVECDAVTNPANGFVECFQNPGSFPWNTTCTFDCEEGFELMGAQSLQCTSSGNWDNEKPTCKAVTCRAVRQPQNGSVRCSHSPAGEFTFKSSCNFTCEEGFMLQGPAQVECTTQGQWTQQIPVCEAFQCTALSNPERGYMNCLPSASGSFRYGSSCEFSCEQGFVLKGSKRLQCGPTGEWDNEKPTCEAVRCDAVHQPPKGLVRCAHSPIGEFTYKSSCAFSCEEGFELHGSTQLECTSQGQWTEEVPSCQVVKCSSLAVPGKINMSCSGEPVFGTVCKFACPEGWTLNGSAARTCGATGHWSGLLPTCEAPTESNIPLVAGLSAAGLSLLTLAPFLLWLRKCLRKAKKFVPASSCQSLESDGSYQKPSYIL

With `O=C(O)CF`, the compound was classed as inactive in experiment [1], in [2], in experiment [3] and in experiment [4].

Take `N#Cc1ccc(O)cc1`: the compound was classed as inactive in experiment [1], in [3], in experiment [5] and in experiment [4].

Consider `Nc1ccc(Sc2ccc(N)cc2)cc1`, for which the compound was classed as inactive in experiment [1], in experiment [2], in [3] and in [4].

`O=[N+]([O-])c1ccc(Cl)c(Cl)c1`: the call in experiment [2], in experiment [3], in [5], in [6], in [7] and in experiment [8] was inactive. Further, the outcome in [9], in experiment [10], in experiment [11], in [12], in experiment [13] and in [14] was inactive. The outcome in experiment [15], in experiment [16] and in experiment [17] was inactive.

Consider `ClC1=C(Cl)C2(Cl)C3C(Cl)C(Cl)CC3C1(Cl)C2(Cl)Cl` (stereo not drawn), for which the compound was classed as inactive in [2], in experiment [5], in experiment [6], in [4], in experiment [16] and in [17]. Besides, the AC50 in experiment [3] is 23.8 µM (active); in experiment [18], 29.7 µM (active); in experiment [7], 34.3 µM (active); in experiment [8] it was 12.1 µM (active); in [9], 17.5 µM (active); in [10], 35.6 µM (active). The AC50 in experiment [11] is 35.6 µM (active); in [12] it was 29.8 µM (active); in [13], 14.4 µM (active); in experiment [19], 37.3 µM (active); in [14] it was 24.7 µM (active); in experiment [15] it was 29.6 µM (active).

Consider `CC(C)(C)c1ccccc1OP(=O)(Oc1ccccc1)Oc1ccccc1`, for which the compound was classed as inactive in experiment [2], in [3], in experiment [6], in experiment [11], in [4] and in [16]. Also, the AC50 was 20 µM (active) in experiment [7]; 13.6 µM (active) in [8]; 20 µM (active) in experiment [9]; 20 µM (active) in experiment [10]; 20 µM (active) in experiment [12]; 5.01 µM (active) in [13]. The AC50 is 20 µM (active) in [19], 20 µM (active) in experiment [14], 11.1 µM (active) in experiment [15] and 20 µM (active) in [17].

As for `CCCCN(CCCC)N=O`, the result in experiment [2], in experiment [3], in experiment [18], in experiment [6], in [7] and in [8] was inactive. Moreover, the result in [9], in experiment [10], in experiment [11], in [12], in experiment [13] and in experiment [14] was inactive. Also, the result in experiment [15], in experiment [16] and in [17] was inactive.

Consider `CC1(C)CN=C(NN=C(/C=C/c2ccc(C(F)(F)F)cc2)/C=C/c2ccc(C(F)(F)F)cc2)NC1`, for which the compound was called inactive in experiment [2] and in experiment [5].

With `Cc1ccc(O)cc1C`, the call in [2], in experiment [3], in [5], in experiment [6], in experiment [7] and in experiment [8] was inactive. The result in [9], in experiment [10], in [11], in [12], in [13] and in experiment [14] was inactive. The outcome in experiment [15], in experiment [16], in experiment [17] and in experiment [20] was inactive.

As for `CNC(=O)Oc1ccc(N(C)C)c(C)c1`, in [3], the outcome was inactive.

In the case of `CC(O)C#N` (stereo not drawn), the compound was classed as inactive in [1], in experiment [5] and in experiment [4].

In the case of `O=c1ssc(Cl)c1Cl`, the call in experiment [2], in experiment [5] and in experiment [17] was inactive. Further, the AC50 in experiment [6] was 12.2 µM (active); in experiment [7], 8.43 µM (active); in experiment [8], 3.92 µM (active); in [9], 3.59 µM (active); in experiment [10], 7.48 µM (active); in experiment [11], 14.8 µM (active). Besides, the AC50 in experiment [12] was 5.07 µM (active); in [13], 9.81 µM (active); in [14] it was 4.74 µM (active); in experiment [15], 5.42 µM (active); in experiment [16] it was 5.34 µM (active); in [20] it was 7.3 µM (active).
